Measured values: PubChem BioAssay (EPA / NIEHS)
“And” between values parts separate entries of the source, which are not always exact repeats. Identical values can stand only once. Results filed as inconclusive are left out. The source made the active and inactive calls. How the source made its calls: active means hit-call score of the fitted dose curve at least 0.9, where 1 is the maximum; inconclusive means response in the unintended direction; inactive means score below 0.9.

assay: ACEA_AR_antagonist_AUC_viability: ACEA Biosciences xCELLigence Real-Time Cell Analysis on Androgen Receptor Antagonism for Viability (AID 2283776);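 further: area under impedance growth curve at 80 h after dosing as viability; hits lower the growth signal relative to DMSO meaning cytotoxicity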
Protocol: ACEA_AR_antagonist is a cell-based, single-readout assay that uses 22Rv1, a human prostate cancer cell line, with measurements taken at 80 hours after chemical dosing in a 384-well plate, although TO5 and TO6 (mc0.srcf) used a 96-well plate. Differences in plate size can be ignored given data normalization.ACEA_AR_80hr is one of two assay component(s) measured or calculated from the […] assay. It is designed to make measurements of real-time cell-growth kinetics, a form of growth reporter, as detected with electrical impedance signals by Real-Time Cell Electrode Sensor (RT-CES) technology.Data from the assay component ACEA_AR_antagonist_AUC_viability was analyzed in the positive analysis fitting direction relative to DMSO as the negative control and baseline of activity. Using a type of growth reporter, loss-of-signal activity can be used to understand changes in the viability. Furthermore, this assay endpoint can be referred to as a secondary readout, because this assay has produced multiple assay endpoints where this one serves a viability function. To generalize the intended target to other relatable targets, this assay endpoint is annotated to the cell cycle intended target family, where the subfamily is cytotoxicity.
The xCELLigence system Multi-E-Plate stations were used to measure the time-dependent response to chemicals. Each compound was tested in an eight-point, 1:4 serial dilution series starting at a maximum final concentration of 100 uM. A maximum starting concentration of 0.5% DMSO was present in the 100 uM chemical samples and was diluted along with the test article dilution series. The screen was performed in biological duplicate using two separate, 96-well, E-Plates 96 for each dilution series (n = 2). Positive controls (MG132 and testosterone) and a negative control (assay media) were tested in quadruplicate on each testing plate. Then, 0.5% and 0.125% DMSO were tested in duplicates in each plate to serve as solvent controls for the 2 highest concentrations of testing compounds: 100 uM and 25 uM. Reference compounds were tested with 8 concentrations with 1:5 serial dilutions. All screening was carried out by ACEA Biosciences, Inc. (San Diego, CA). 22Rv1 cells purchased from ATCC were maintained in media supplemented with 10% fetal bovine serum (FBS). Before screening, 22Rv1 cells were preconditioned in assay medium. Cells were then detached and seeded in E-Plates 96 in assay medium. After overnight monitoring of growth once every hour, compounds were added to […] cells and remained in the medium until the end of the experiment. Cellular responses were then recorded once every 5 min for the first 5 h, and once every hour for an additional 100 h.

| Structure (SMILES) | outcome | AC50 |
| --- | --- | --- |
| [O-][Cl+2]([O-])O | inactive | – |
| C[C@H]1CCCC(=O)CCC/C=C/c2cc(O)cc(O)c2C(=O)O1 | – | 31.3 µM (active) and 9.08 µM (active) |
| C1CCC(NC2CCCCC2)CC1 | inactive | – |
| C=C(C)C#N | inactive | – |
| O=C(Cc1ccccc1)c1ccccc1 | inactive | – |
| COP(=S)(OC)Oc1ccc(Sc2ccc(OP(=S)(OC)OC)cc2)cc1 | inactive | – |
| O=C(O)C(Cl)(Cl)Cl | inactive | – |
| ClC(Cl)=C(Cl)C(Cl)=C(Cl)Cl | inactive | – |
| CCN1CCC2(CC1)COc1cc3c(cc12)N(C(=O)c1ccc(-c2ccc(-c4nnc(C)o4)cc2C)cc1)CC3 | – | 10.4 µM (active) |
| Cc1ccccc1C(=O)Nc1cccc(OC(C)C)c1 | inactive | – |
| c1cc[c]([Hg][c]2ccccc2)cc1 | – | 16.6 µM (active) |
| CC1(C)CCC(Cc2ccc(Cl)cc2)C1(O)Cn1cncn1 (stereo not given) | inactive | – |
| COc1ccc(C=O)cc1 | inactive | – |
| Cc1ccccc1N | inactive | – |
| Cl/C=C/Cl | inactive | – |
| CC(=O)[O][Hg][c]1ccccc1 | – | 1.63 µM (active) |
| CC1(C)Cc2cccc(O)c2O1 | inactive | – |
| CCOP(=S)(OCC)Oc1nc(Cl)c(Cl)cc1Cl | – | 63.3 µM (active) |
| CC12CC1(C)C(=O)N(c1cc(Cl)cc(Cl)c1)C2=O (stereo not given) | – | 81 µM (active) |
| Cc1ccc(N)cc1Cl | inactive | – |

| Structure (SMILES) | outcome | AC50 |
| --- | --- | --- |
| Cl/C=C\C[N+]12CN3CN(CN(C3)C1)C2 | inactive | – |
| CC(C)(C)c1cc(O)ccc1O | – | 86.2 µM (active) |
| O=C(O)C(F)(F)C(F)(F)C(F)(F)C(F)(F)C(F)(F)C(F)(F)C(F)(F)C(F)(F)C(F)(F)C(F)(F)F | inactive | – |
| CC(C)(c1ccc(OCC2CO2)cc1)c1ccc(OCC2CO2)cc1 (stereo not given) | inactive | – |
| CCCCCCCCc1ccc(O)cc1 | – | 28.9 µM (active) |
| CC(C)(OO)c1ccccc1 | inactive | – |
| OCc1ccco1 | inactive | – |
| O=c1[nH]c(=O)[nH]c(=O)[nH]1 | inactive | – |
| Clc1ccc(COC(Cn2ccnc2)c2ccc(Cl)cc2Cl)cc1 (stereo not given) | – | 7.1 µM (active) |
| C=CC#N | inactive | – |
| O=C1C(Cl)=C(Cl)C(=O)c2ccccc21 | inactive | – |
| CCOP(=S)(OCC)SCSP(=S)(OCC)OCC | – | 67 µM (active) |
| Oc1ccc(-c2ccccc2)cc1 | – | 1.1 µM (active) |
| C=C(C)C(=O)[O][Sn]([CH2]CCC)([CH2]CCC)[CH2]CCC | – | 1.35 µM (active) |
| ClC1(Cl)C2(Cl)C3(Cl)C4(Cl)C(Cl)(Cl)C5(Cl)C3(Cl)C1(Cl)C5(Cl)C24Cl (stereo not given) | inactive | – |
| NNC(=S)NN | inactive | – |
| ClCC(Cl)CCl | inactive | – |
| O=C(O)C(F)(F)C(F)(F)C(F)(F)C(F)(F)C(F)(F)C(F)(F)F | inactive | – |
| COc1cc(-c2ccc(N)c(OC)c2)ccc1N | – | 18.4 µM (active) and 22.3 µM (active) |
| CN(C)N=O | inactive | – |
